Screening data from PubChem.
PLC-beta3 inh – human PLC-beta3 inhibitors, primary screen, biochemical, fluorescence; Purified PLC-beta3, fluorogenic substrate; inhibition, % at 12.2 µM; hit rate 0.18% among 370,000; AID 720704, 2013; in the data active = inhibition above about 11%;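 note: 0% = median of compound wells on plate and 100% = full blocker control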
PLC-gamma1 inh – PLC-gamma1 enzyme inhibitors, primary screen, biochemical, fluorescence, purified enzyme; 1-phosphatidylinositol 4,5-bisphosphate phosphodiesterase gamma-1 (Homo sapiens), P19174; fluorogenic substrate; inhibition, % at 12.2 µM; hit rate 0.84% among 370,000; in the data active = inhibition above about 9.5%
Target sequence (P19174 whole entry, looked up): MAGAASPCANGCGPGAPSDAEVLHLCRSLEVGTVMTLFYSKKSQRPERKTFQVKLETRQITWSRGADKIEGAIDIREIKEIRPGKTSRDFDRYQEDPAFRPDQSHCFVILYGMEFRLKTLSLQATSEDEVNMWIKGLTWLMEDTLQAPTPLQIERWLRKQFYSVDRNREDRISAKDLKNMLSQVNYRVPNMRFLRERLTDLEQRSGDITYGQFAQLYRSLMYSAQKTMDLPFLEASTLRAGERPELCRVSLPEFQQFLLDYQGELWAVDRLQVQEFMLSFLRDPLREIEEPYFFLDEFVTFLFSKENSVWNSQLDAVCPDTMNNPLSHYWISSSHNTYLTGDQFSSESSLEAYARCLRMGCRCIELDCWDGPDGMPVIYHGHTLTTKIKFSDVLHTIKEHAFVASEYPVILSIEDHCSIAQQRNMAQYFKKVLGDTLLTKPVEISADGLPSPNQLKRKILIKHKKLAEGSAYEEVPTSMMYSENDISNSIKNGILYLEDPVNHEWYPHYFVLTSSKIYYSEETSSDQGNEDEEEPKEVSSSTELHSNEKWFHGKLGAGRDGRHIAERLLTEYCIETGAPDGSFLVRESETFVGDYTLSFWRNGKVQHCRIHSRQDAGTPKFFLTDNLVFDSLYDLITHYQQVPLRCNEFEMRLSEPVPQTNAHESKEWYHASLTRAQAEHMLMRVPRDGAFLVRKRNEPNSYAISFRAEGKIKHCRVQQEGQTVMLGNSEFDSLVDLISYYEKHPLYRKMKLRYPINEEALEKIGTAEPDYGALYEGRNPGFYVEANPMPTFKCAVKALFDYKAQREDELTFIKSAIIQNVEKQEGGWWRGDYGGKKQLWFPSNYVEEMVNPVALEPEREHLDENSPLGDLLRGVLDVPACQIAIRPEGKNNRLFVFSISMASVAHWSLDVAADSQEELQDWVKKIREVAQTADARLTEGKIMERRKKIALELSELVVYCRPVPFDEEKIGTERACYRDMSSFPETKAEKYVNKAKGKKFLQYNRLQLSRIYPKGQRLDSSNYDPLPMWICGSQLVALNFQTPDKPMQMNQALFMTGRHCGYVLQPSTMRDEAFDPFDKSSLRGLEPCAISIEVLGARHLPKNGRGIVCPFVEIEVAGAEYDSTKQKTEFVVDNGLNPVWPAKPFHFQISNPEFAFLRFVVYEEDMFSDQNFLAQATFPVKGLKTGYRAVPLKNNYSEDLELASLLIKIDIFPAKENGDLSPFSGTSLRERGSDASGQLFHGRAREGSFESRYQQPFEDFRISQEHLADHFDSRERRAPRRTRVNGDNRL
proKLK7 act – proKLK7 zymogen activators, primary screen, biochemical, fluorescence intensity; Kallikrein-7 (Homo sapiens), P49862; purified proKLK7, EDANS-DABCYL substrate fluorescence; 100% is mature enzyme control, 0% vehicle; activation, % at 7 µM; hit rate 0.9% among 370,000;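 active = activation above the mean of all tested compounds plus 3 SD, computed per campaign excluding outliers beyond control limits, cut at about 13% in these data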
sPLA2-III inh – human group III sPLA2 inhibitors, primary screen, biochemical, QFRET, BODIPY PC-A2 liposome substrate; QFRET BODIPY PC-A2 liposome hydrolysis, fluorescence; inhibition, % at 12.2 µM; hit rate 0.56% among 370,000;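 active = inhibition above mean plus 3 SD of compounds lying within the high and low control bounds, cut at about 19% in these data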;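 note: 0% = median of test compound wells and 100% = no enzyme DMSO wells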
ADAM17 inh – ADAM17 inhibitors, primary screen, biochemical, QFRET; Disintegrin and metalloproteinase domain-containing protein 17 (Homo sapiens), P78536; recombinant ADAM17, EDANS/DABCYL FRET peptide cleavage; inhibition, % at 6.95 µM; hit rate 0.83% among 370,000; AID 720648, 2013;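 active = inhibition above the mean of compounds lying between control limits plus 3 SD, set per campaign, cut at about 8.5% in these data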;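 note: 0% = DMSO-only wells as the low control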
ADAM10 inh – human ADAM10 inhibitors, primary screen, biochemical, QFRET, HTS. Disintegrin and metalloproteinase domain-containing protein 10 (Homo sapiens), O14672. recombinant ADAM10, EDANS/DABCYL FRET peptide cleavage, 3 h. inhibition, % at 7 µM. hit rate 0.62% among 370,000;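 active = inhibition above a per-campaign cutoff equal to the mean of compounds falling between control-based bounds plus 3 SD, cut at about 20% in these data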;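 note: 0% = DMSO wells while the 100% control is not disclosed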
hGIII sPLA2 conf – human group III sPLA2 inhibitors, confirmation, biochemical, QFRET, triplicate | hit rate 34% among 2,000 | recombinant hGIII-sPLA2, BODIPY PC-A2 QFRET fluorescence | AID 743280, 2014 | shares compounds with sPLA2-III inh | inhibition, % at 12.2 µM;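 active = mean inhibition across triplicates above the hit cutoff set in the earlier primary screen, cut at about 19% in these data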;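 note: 0% = enzyme with DMSO and 100% = DMSO wells lacking enzyme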
BODIPY interf – 535nm fluorescence optical interference, confirmation, artefact control for HGIII-sPLA2 inhibitor project, biochemical, QFRET | shares compounds with sPLA2-III inh | AID 743282, 2014 | hit rate 8.5% among 2,000 | BODIPY FL product fluorescence interference | inhibition, % at 12.2 µM;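 active = average inhibition above the solvent-only control mean plus 3 SD, cut at about 6% in these data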;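 note: 0% = DMSO with substrate plus product and 100% = DMSO with substrate alone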
BODIPY interf DR – 535nm fluorescence optical interference, dose response, artefact control for HGIII-sPLA2 inhibitor project, biochemical, QFRET. shares compounds with sPLA2-III inh. BODIPY FL product fluorescence interference, cell-free. IC50, µM. 240 tested, under 10 active. AID 743455, 2014;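 active = IC50 at or below 10 µM; inactive = IC50 above 10 µM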
* hit, by the source's call; i = inactive; . = no result given. This is a sample that favours compounds with a hit; in the whole collection about 3.4% have one here.

SMILES	PLC-beta3 inh	PLC-gamma1 inh	proKLK7 act	sPLA2-III inh	ADAM17 inh	ADAM10 inh	hGIII sPLA2 conf	BODIPY interf	others
c1ccc(-c2nccnc2-c2ccccc2)cc1	-6.2	5.3	0.2	21.7*	-6.8	-4.4	3.5	-4.1
COc1ccc([C@H]2OC(=O)C[C@@H]2C(=O)N2CCCCC2)cc1OC	0.0	0.1	-0.1	0.1	-2.4	-1.4	.	.
COc1ccc(Cl)cc1C(Nc1cccnc1)c1ccc2cccnc2c1O (configuration not stated)	-11.8	-11.2	0.6	31.4*	6.3	7.5	35.0*	-3.0	BODIPY interf DR=>122
CC/C(=N/NC(=O)c1ccc(Br)cc1)c1ccc(OCCN2CCOCC2)cc1	-9.8	-8.6	0.5	20.7*	2.4	-6.9	10.5	-6.8
Cc1ccc(OCc2nnc(SCC(=O)Nc3ccccc3-c3ccccc3)n2Cc2ccco2)cc1	-0.3	-1.9	0.2	-15.8	7.9	13.3	.	.
CN1CCN(c2nc3c(c(=O)n(C)c(=O)n3C)n2Cc2ccccc2)CC1	-3.3	0.0	-0.2	-0.8	-3.9	-1.6	.	.
O=C1c2ccccc2NC(c2ccccc2Br)N1CCCN1CCOCC1 (configuration not stated)	-183.1	-153.8	5.8	6.1	-153.4	i	.	.
CCC(C)[C@H](NC(=O)[C@H](Cc1ccccc1)NC(=O)OC(C)(C)C)C(=O)NCc1ccccc1Br (some centres not stated)	3.4	7.0	0.2	20.1*	-8.3	-10.2	-2.2	-17.9
C=C(C)c1cccc(C(C)(C)NC(=O)Nc2ccccc2OCC)c1	3.2	1.4	0.2	20.9*	-5.3	-2.7	-0.2	-6.6
CC12CC3(C)CC(C)(C1)CC(C(=O)NC(=S)N1CCOCC1)(C2)C3	-0.1	7.8	0.2	20.1*	-8.9	-8.6	22.9*	-10.2
C=CCN1C=C/C(=C\C=C(C#N)C#N)c2ccccc21	2.4	2.0	0.3	27.6*	0.7	1.5	48.3*	13.2*
Cc1ccccc1CN1CCN(S(=O)(=O)c2cccc3nsnc23)CC1	-2.8	3.7	0.3	-3.5	1.0	-2.8	.	.
